Compound activity as filed in PubChem.
Tau fluor counter: counter-screen for tau fibril formation inhibitors; AID 1463; hit rate 0.93% among 280,000; Potency, µM (highest dose often 57.7 µM), without a hit: at the highest dose activity change, negative = decrease; tau K18 P301L Alexa594 fluorescence, heparin fibrillization; also: nearly all actives have a fitted effect of over 55% in size
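Human K18 P301L tau (15 uM unlabeled plus 0.24 uM Alexa 594-labeled, final) in 100 mM sodium acetate pH 7 was mixed with compound and 20 uM heparin and incubated 6 hr at 37 C.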
HPGD inh: blocks human HPGD enzyme activity; Potency, µM, without a hit: at the top dose activity change, negative = inhibition, hits mostly inhibitors; hit rate 4.3% among 150,000; P15428; purified HPGD, NADH fluorescence kinetic, PGE2 substrate; active = well fitted inhibition curve with a large enough effect, not every such curve was filed as active; inconclusive = small, poorly fitted or top-dose-only effect, or another doubt; inactive = no such curve, though single readings can be large or run the other way
Target sequence (P15428 whole entry, looked up): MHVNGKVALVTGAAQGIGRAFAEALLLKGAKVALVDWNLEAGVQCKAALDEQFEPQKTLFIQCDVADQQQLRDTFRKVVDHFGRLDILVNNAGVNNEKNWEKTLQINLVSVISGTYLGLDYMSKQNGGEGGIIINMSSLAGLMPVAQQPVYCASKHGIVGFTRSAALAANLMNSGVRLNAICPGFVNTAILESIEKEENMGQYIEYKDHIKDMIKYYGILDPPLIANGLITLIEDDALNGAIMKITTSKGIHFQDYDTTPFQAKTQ
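20 nM HPGD preincubated 15 min at room temperature with compound in 50 mM Tris-HCl pH 8, 0.01% Tween 20. Started with 1 mM NAD+ and 30 uM prostaglandin E2; NADH fluorescence (360/450 nm) read 5 times over 30-s intervals, last minus first.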
ALDH1A1 block: ALDH1A1 (human) enzyme inhibition; Purified ALDH1A1, NADH fluorescence, propionaldehyde substrate; Potency, µM (highest dose often 75.3 µM), inactives show at the highest dose activity, negative = inhibition, actives largely listed as inhibitors; hit rate 7.3% among 220,000; active = well fitted inhibition curve with a large enough effect, not every such curve was filed as active; inconclusive = small, poorly fitted or top-dose-only effect, or another doubt; inactive = no such curve, though single readings can be large or run the other way;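 also: plate controls were no enzyme wells and a reference inhibitor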
Tau FP inhib: inhibitors of human tau fibril formation; P10636; K18 P301L tau heparin fibrillization, Alexa594 FP, 6 h; Potency, µM (highest dose often 57.7 µM), for inactives: at the top dose activity, negative = inhibition, usual class: inhibitors; hit rate 0.39% among 280,000; AID 1468; also: nearly all actives have a fitted effect of over 55% in size
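Human K18 P301L fragment (15 uM unlabeled plus 0.24 uM Alexa 594-labeled) in 100 mM sodium acetate pH 7 with compound, aggregation induced by 20 uM heparin for 6 hr at 37 C. ThT (30 uM) added for 1 hr, then Alexa 594 FP read.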
NPSR antagonist: neuropeptide S receptor (human) antagonism, cAMP; AID 1461; Q6W5P4; hit rate 1% among 220,000; Potency, µM (series often up to 38.3 µM), for the others: at the top dose activity change, negative = inhibition, hits mostly inhibitors; CHO-NPSR cells, cAMP TR-FRET, antagonist mode; also: nearly all actives have a fitted effect of over 50% in size
Target sequence (Q6W5P4 whole entry, looked up): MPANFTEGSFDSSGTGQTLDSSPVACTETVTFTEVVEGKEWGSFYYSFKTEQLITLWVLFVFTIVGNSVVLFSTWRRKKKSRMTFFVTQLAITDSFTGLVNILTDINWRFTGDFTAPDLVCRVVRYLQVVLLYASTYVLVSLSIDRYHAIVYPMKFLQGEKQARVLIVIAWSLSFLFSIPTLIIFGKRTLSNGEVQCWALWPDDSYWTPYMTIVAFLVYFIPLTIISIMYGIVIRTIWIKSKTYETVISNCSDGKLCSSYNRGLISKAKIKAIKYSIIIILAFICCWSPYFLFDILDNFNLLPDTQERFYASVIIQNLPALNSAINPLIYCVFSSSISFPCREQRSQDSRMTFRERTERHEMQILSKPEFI
Tau ThT inhib: inhibitors of human tau fibril formation, thioflavin T binding; Potency, µM (titrated, usually from 57.4 µM), for inactives: at the top dose activity, negative = inhibition, usual class: inhibitors; AID 1460; recombinant tau K18 P301L (four-repeat tau fragment), heparin-induced fibrillization, ThT fluorescence; P10636; hit rate 2.1% among 270,000; also: nearly all actives have a fitted effect of over 55% in size
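Aggregation was driven by heparin (20 uM final) acting on recombinant tau […] bearing P301L in 100 mM sodium acetate pH 7; fibrils were detected with Thioflavin T.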
* = called active by the depositor; [ ] = another dose, or the depositor's remark. In the library only some 9.5% were active in any assay of this set; here they are far more common. Unless noted, calls follow the shape of the dose curve; as a rule, active = well fitted curve in the direction sought with a large enough effect; inconclusive = small, poorly fitted or top-dose-only effect, or another doubt; inactive = no such curve, though single readings can be large; an effect the other way counts as inactive or inconclusive. Unless noted, % is scaled to controls: 0 for no effect and ±100 for the full control effect; potency is read from the fitted curve at half-maximal effect.

How did CN(C)c1ccc(/C=N/n2ncc3ccccc32)cc1 do in these assays?
Tau fluor counter: inconclusive; HPGD inh: inconclusive; ALDH1A1 block: inconclusive; Tau FP inhib: 14.3%; NPSR antagonist: -19.9%[46.1 µM]; Tau ThT inhib: 3.98µM*

What do the screens show for `Cc1ccc(C(=O)Oc2ccc(N3C(=O)CCC3=O)c(C)c2)cc1`?
Tau fluor counter: 2.5%; ALDH1A1 block: 12.7%; Tau FP inhib: -4.6%; NPSR antagonist: 10.8%; Tau ThT inhib: -3.3%

What do the screens show for `CCCC(=O)n1nc(-c2ccco2)nc1SCc1ccccc1`?
Tau fluor counter: 0.5%; HPGD inh: inconclusive; ALDH1A1 block: inconclusive; Tau FP inhib: 8.6%; NPSR antagonist: 15.6%; Tau ThT inhib: 3.0%

What do the screens show for `CCOc1ccc(NC(=S)Nc2cc(C)[nH]n2)cc1`?
Tau fluor counter: 2.1%; ALDH1A1 block: 14.1µM*; Tau FP inhib: 3.6%; NPSR antagonist: -0.2%; Tau ThT inhib: -5.5%

How did Cc1ccc(C2/C(=C(/O)c3cnn(-c4ccccc4)c3C)C(=O)C(=O)N2CCN2CCOCC2)o1 (stereo not given) do in these assays?
Tau fluor counter: -5.6%; HPGD inh: -18.4%; ALDH1A1 block: 7.94µM*; Tau FP inhib: -2.6%; NPSR antagonist: -13.2%[46.1 µM]; Tau ThT inhib: inconclusive

Results for CCOc1ccc(NCC(=O)Nc2ccc(C)cc2C)cc1 ?
Tau fluor counter: -8.0%; HPGD inh: -2.9%; ALDH1A1 block: 1.78µM*; Tau FP inhib: 5.3%; NPSR antagonist: -6.2%[46.1 µM]; Tau ThT inhib: inconclusive

What do the screens show for `CC(C)C(=O)c1cn(CC(=O)NCC2CCCO2)c2ccccc12` (stereo not given)?
Tau fluor counter: 6.8%; HPGD inh: -12.5%; ALDH1A1 block: 22.4µM*; Tau FP inhib: 0.4%; NPSR antagonist: -9.9%[46.1 µM]; Tau ThT inhib: -2.7%

Results for O=C1OCCC1Sc1nnnn1-c1ccccc1 (stereo not given) ?
Tau fluor counter: -6.6%; HPGD inh: -12.1%; ALDH1A1 block: inconclusive; Tau FP inhib: -14.2%; NPSR antagonist: -2.4%[46.1 µM]; Tau ThT inhib: -8.7%

What do the screens show for `CN(Cc1cc(Br)cc(Br)c1N)C1CCCCC1`?
Tau fluor counter: -18.4%; HPGD inh: -10.1%; ALDH1A1 block: 1.6%; Tau FP inhib: -3.2%; Tau ThT inhib: -11.0%

Results for CCOC(=O)C1CCCN(CCC(=O)Nc2cccc(C)c2)C1 (stereo not given) ?
Tau fluor counter: -9.3%; ALDH1A1 block: -5.5%; Tau FP inhib: -4.1%; NPSR antagonist: 0.6%; Tau ThT inhib: -1.7%

How did Oc1ccccc1-c1nc(/C=C/c2ccc(F)cc2)nn1-c1ccccc1 do in these assays?
Tau fluor counter: -27.4%; Tau FP inhib: inconclusive; Tau ThT inhib: -17.3%

How did CC(=O)c1cccc(Nc2ccc(-c3ccccc3F)nn2)c1 do in these assays?
Tau fluor counter: -23.7%; ALDH1A1 block: inconclusive; Tau FP inhib: -0.5%; NPSR antagonist: -4.0%; Tau ThT inhib: inconclusive

Results for COc1ccc(O[C@H]2C=C[C@@H](c3ccccc3)O[C@@H]2CO/N=C(\C)CCN2CCCCc3nc(C)c(C)cc32)cc1 ?
Tau fluor counter: -7.2%[11.6 µM]; HPGD inh: -21.1%; ALDH1A1 block: -5.2%[13.5 µM]; Tau FP inhib: 6.0%[11.6 µM]; NPSR antagonist: -54.2%; Tau ThT inhib: -8.8%[11.5 µM]

Results for O=C(N/N=C/c1ccc(N2CCOCC2)o1)c1cccc([N+](=O)[O-])c1 ?
Tau fluor counter: -20.1%; HPGD inh: -27.3%; ALDH1A1 block: 17.8µM*; Tau FP inhib: inconclusive; NPSR antagonist: -23.8%; Tau ThT inhib: 8.91µM*

What do the screens show for `COc1cccc(NC(=O)C2CCN(c3nc4ccccc4nc3C(F)(F)F)CC2)c1`?
Tau fluor counter: inconclusive; Tau FP inhib: inconclusive; Tau ThT inhib: -1.6%

How did COc1cc(NCc2ccc3nc(N)nc(N)c3c2C)cc(OC)c1OC do in these assays?
Tau fluor counter: inconclusive; HPGD inh: inconclusive; ALDH1A1 block: inconclusive; Tau FP inhib: inconclusive; Tau ThT inhib: 20µM*

Results for Cc1cccc(N=N/C(=C\O)C(=O)c2cccs2)c1 ?
Tau fluor counter: -17.2%; ALDH1A1 block: 8.91µM*; Tau FP inhib: -7.0%; NPSR antagonist: inconclusive; Tau ThT inhib: 28.2µM*

What do the screens show for `COc1ccccc1NC(=O)c1c(NC(=O)CCC(=O)O)sc2c1CCCCC2`?
Tau fluor counter: -29.0%; ALDH1A1 block: 22.4µM*; Tau FP inhib: inconclusive; NPSR antagonist: 20.6%; Tau ThT inhib: inconclusive

Results for O=C(Nc1ccon1)c1ccc(Cl)s1 ?
Tau fluor counter: -12.7%; HPGD inh: 17.8µM*; ALDH1A1 block: 8.6%; Tau FP inhib: -9.7%; NPSR antagonist: 3.3%[46.1 µM]; Tau ThT inhib: -3.1%

What do the screens show for `Clc1ccc2c(NC3CCC(N4CCCCC4)CC3)ccnc2c1` (stereo not given)?
HPGD inh: -10.1%; ALDH1A1 block: -4.8%[13.5 µM]

How did CC1=C(C(=O)Nc2ccccc2F)C(c2cccs2)NC(=S)N1 (stereo not given) do in these assays?
Tau fluor counter: -3.2%; ALDH1A1 block: 12.6µM*; Tau FP inhib: -1.0%; NPSR antagonist: 9.7%; Tau ThT inhib: -0.1%

Results for O=C(CSc1ccc(-c2cccs2)nn1)N1CCCCCC1 ?
Tau fluor counter: -2.9%; HPGD inh: 11.2µM*; ALDH1A1 block: -5.5%; Tau FP inhib: -8.7%; NPSR antagonist: 2.1%; Tau ThT inhib: 3.0%

What do the screens show for `Cc1onc(-c2c(Cl)cccc2Cl)c1C(=O)NC(=S)Nc1sc2c(c1C(N)=O)CCC(C)C2` (stereo not given)?
Tau fluor counter: 0.9%; HPGD inh: -5.2%; ALDH1A1 block: 18.9µM*; Tau FP inhib: -10.3%; NPSR antagonist: -7.5%; Tau ThT inhib: -1.2%

Results for COc1ccc(C(=O)c2c[nH]c(C(=O)NCc3cccs3)c2)cc1 ?
Tau fluor counter: -1.7%; HPGD inh: -5.2%; ALDH1A1 block: 3.1%; Tau FP inhib: -6.9%; NPSR antagonist: -9.3%[46.1 µM]; Tau ThT inhib: 0.8%

What do the screens show for `CCN(CC)C(=O)CSc1nc2sc(C)c(C)c2c(=O)[nH]1`?
Tau fluor counter: -6.5%; HPGD inh: 12.6µM*; ALDH1A1 block: inconclusive; Tau FP inhib: -2.6%; NPSR antagonist: inconclusive; Tau ThT inhib: -9.2%
